# ChEMBL document CHEMBL3988442, “University of Dundee, Small-Polar-MMV Screening Library” (2021)
# How the values were obtained:
# [1] = molecular target: T1, Aspartate--tRNA(Asp/Asn) ligase (Mycobacterium tuberculosis (strain ATCC 25618 / H37Rv)) (UniProt P9WFW3); assay: Assay for Asp RNA synthetase-1 from Mycobacterium tuberculosis; assay type: functional; set-up: scale not given: direction of the effect not stated beside the values; conditions: 30 µM; note: in the data most compounds retested in dose-response had high values
# T1 sequence (whole entry): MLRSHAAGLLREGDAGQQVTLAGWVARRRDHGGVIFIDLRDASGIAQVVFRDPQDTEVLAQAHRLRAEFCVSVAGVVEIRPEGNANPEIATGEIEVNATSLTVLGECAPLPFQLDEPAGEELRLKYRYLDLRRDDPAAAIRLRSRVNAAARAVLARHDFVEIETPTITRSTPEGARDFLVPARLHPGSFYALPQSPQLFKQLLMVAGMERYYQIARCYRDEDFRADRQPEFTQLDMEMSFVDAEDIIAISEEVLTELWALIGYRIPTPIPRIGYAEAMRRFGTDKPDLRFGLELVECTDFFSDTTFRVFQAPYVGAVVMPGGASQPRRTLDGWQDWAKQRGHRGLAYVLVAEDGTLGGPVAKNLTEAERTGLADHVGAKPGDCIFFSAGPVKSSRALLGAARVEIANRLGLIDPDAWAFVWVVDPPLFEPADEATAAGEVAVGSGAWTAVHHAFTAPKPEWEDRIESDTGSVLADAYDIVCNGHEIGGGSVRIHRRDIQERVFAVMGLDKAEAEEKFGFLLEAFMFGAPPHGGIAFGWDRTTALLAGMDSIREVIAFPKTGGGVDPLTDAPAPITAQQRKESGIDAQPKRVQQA
# [2] = molecular target: Shiga toxin 2 (Escherichia coli O157:H7) (UniProt P09385+P09386); assay: E. coli 0.157:H7 Shiga Toxin SOP - stx2 screening assay; assay type: functional; set-up: scale not given: direction of the effect not stated beside the values; conditions: 30 µM
compound,measurement,setting,value
CCOc1ccc(C#N)cc1NCC(=O)Nc1cc(F)ccc1F,Percent Effect,[1],-5.91%
same,Percent Effect,[2],5.62%
CC(C)OCCN1CCC(N2CCN(C)C2=O)CC1,Percent Effect,[1],0.182%
same,Percent Effect,[2],-16.8%
O=C(NCC1CC1)c1nc(COc2ccc3c(c2)OCO3)no1,Percent Effect,[1],-5.11%
same,Percent Effect,[2],-58.6%
Cn1cc(CN2CCCn3cnc(COCC4CC4)c3C2)cn1,Percent Effect,[1],1.66%
same,Percent Effect,[2],-1.47%
Cc1nc(CN2CCOC(CNc3cccnn3)C2)cs1 (centres undefined),Percent Effect,[1],-1.08%
same,Percent Effect,[2],-2.07%
Cc1nc(C)n(CC2CCCN(CCNC(=O)OC(C)(C)C)C2)n1 (centres undefined),Percent Effect,[1],-2.36%
same,Percent Effect,[2],7.06%
CCc1nnc2n1CCN(C(=O)c1cnc3ccccc3n1)C2,Percent Effect,[1],-4.57%
same,Percent Effect,[2],0.361%
Cc1ncc2c(n1)CN(Cc1nnc(-c3occc3C)o1)CC2,Percent Effect,[1],12.2%
same,Percent Effect,[2],-43.7%
Cn1cc(C2CCCN2Cc2csc(-c3ccsc3)n2)cn1 (centres undefined),Percent Effect,[1],7.77%
same,Percent Effect,[2],-5.27%
CNC(=O)Cc1ccc(NC(=O)NC(C)C(C)C)cc1 (centres undefined),Percent Effect,[1],-6.08%
same,Percent Effect,[2],-0.988%
Cc1ccc2c(c1)CN(C(=O)c1ccccc1F)C(CN(C)C)CO2 (centres undefined),Percent Effect,[1],5.11%
same,Percent Effect,[2],3.26%
Cc1sc(NC(=O)CN(C)S(C)(=O)=O)c(C#N)c1C,Percent Effect,[1],1.76%
same,Percent Effect,[2],-4.6%
CCc1cc(NC2CCN(S(C)(=O)=O)CC2)n2nc(C)c(C)c2n1,Percent Effect,[1],1.78%
same,Percent Effect,[2],-16%
CCN(CC(=O)NC(C)C)S(=O)(=O)N1CCCCCC1,Percent Effect,[1],-4.33%
same,Percent Effect,[2],-4.09%
CCn1cc2c(n1)CN(C(=O)c1ccncc1)CC2COCC1CC1 (centres undefined),Percent Effect,[1],3.06%
same,Percent Effect,[2],-17.4%
COCC1CC2(CCN(C(=O)c3occc3C)CC2)CO1 (centres undefined),Percent Effect,[1],2.64%
same,Percent Effect,[2],-0.429%
O=C(CSC1=NS(=O)(=O)c2cc(F)ccc2N1)c1ccc(Cl)cc1,Percent Effect,[1],5.12%
same,Percent Effect,[2],-0.176%
